proKLK7 act – activates the human kallikrein-7 zymogen; purified proKLK7, EDANS-DABCYL substrate fluorescence; 100% is mature enzyme control, 0% vehicle; P49862; 370,000 tested, 0.9% active; activation, % at 7 µM;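 active means activation above the mean of all tested compounds plus 3 SD, computed per campaign excluding outliers beyond control limits, cut at about 13% in these data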
SMARCA2 act – activators of SMARCA2 function | AID 652017 | activation, % at 9.1 µM | MG213 cells, MMTV-luciferase reporter, dexamethasone, overnight | 370,000 tested, 1% active; in the data active means activation above about 7.8%;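 further: 0% = vehicle wells and 100% = reference activator wells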
FAS-TE inh – inhibitors of human fatty acid synthase thioesterase domain. P49327. recombinant FAS-TE, OMFH fluorogenic substrate, fluorescence endpoint. inhibition, % at 15 µM. 360,000 tested, 0.67% active. AID 602261;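 active means compounds whose normalised, plate-corrected inhibition of enzyme fluorescence in the single-dose primary screen is 50% or more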;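 further: 0% = DMSO with enzyme and 100% = substrate without enzyme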
FXN GAA850 act – increases GAA850 frataxin promoter reporter activity. AID 540364. 360,000 tested, 0.56% active. activation, % at 6 µM. HEK293 lucGAA850 FXN promoter luciferase reporter, 24 h; percent of 10 µM SAHA response;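 active means activation above the average of all compounds screened plus 3 SD, cutoff fixed separately per campaign, cut at about 7.5% in these data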;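 further: 0% = DMSO wells and 100% = 10 µM SAHA wells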
FAS-TE conf – FAS thioesterase (human) inhibition, confirmation | shares compounds with FAS-TE inh | recombinant FAS-TE, OMFH fluorogenic substrate, fluorescence | inhibition, % at 15 µM | 2,300 tested, 45% active | AID 624325;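 active means compounds inhibiting the enzyme by at least 50% at 15 µM in any one of the replicates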;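 further: 0% = enzyme with DMSO only and 100% = wells lacking enzyme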
Numbers without * were called inactive; · = no result given. In the library only some 2.9% were active in any assay of this set; here they are far more common.

SMILES	proKLK7 act	SMARCA2 act	FAS-TE inh	FXN GAA850 act	FAS-TE conf
CCOc1ccc(S(=O)(=O)N2CCC(C(=O)OCc3cccc(OC)c3OC)CC2)cc1	0.3	-2.2	24.2	-0.5	·
CSc1ccccc1OCc1cc(C(=O)NCCc2ccco2)no1	0.1	2.5	11.4	0.9	·
Cc1ccc(NC(=O)CCNS(=O)(=O)c2cc(Br)cnc2N)cc1Cl	-0.2	-5.4	63.1*	3.0	43.5*
CC(=O)Nc1ccc(Cl)cc1C1COC(=O)C1=N (stereo unspecified)	2.1	-1.8	-7.1	-1.4	·
O=C(NNS(=O)(=O)c1ccc([N+](=O)[O-])cc1)c1ccc2ccccc2c1O	0.4	-2.0	63.1*	0.2	76.7*
CC(C)(C)c1ccc(C(=O)N/C(=C\c2cccc([N+](=O)[O-])c2)C(=O)Nc2cccc(C(=O)O)c2)cc1	1.1	-0.5	83.4*	2.4	88.2*
CCN1C(=O)CS/C1=N\S(=O)(=O)c1ccc(Cl)cc1	-0.4	1.1	-1.5	2.4	·
Cc1ccc(Cn2ccc(NC(=O)c3cc(C4CC4)on3)n2)cc1	0.3	-1.6	10.5	0.8	·
COC(=O)[C@@]1(Cc2ccc(F)cc2)[C@H]2c3cc(C(=O)N(C)C)n(CCc4ccc(OC)c(Br)c4)c3C[C@H]2CN1C(=O)c1ccccc1	0.4	-1.7	80.9*	-3.6	1.3
COc1ccc([C@@H]2[C@@H]3C(=O)N(C(C)(C)C)C(=O)[C@@H]3[C@]3(Cc4ccccc4)C(=O)N(c4ccc(C)cc4)C(=O)N23)cc1	-0.1	1.3	22.5	-3.2	·
CN(c1ccccc1)S(=O)(=O)c1ccc(NC(=O)c2nc(S(C)(=O)=O)ncc2Cl)cc1	5.4	-8.0	58.4*	-14.1	68.2*
Cc1ccc(S(=O)(=O)N2CC(O)CC2C(=O)OCc2nc3sc(C)c(C)c3c(=O)[nH]2)cc1 (stereo unspecified)	0.2	-2.2	-13.0	1.5	·
O=C(O)CN1C(=O)/C(=C\c2cccc(OCc3ccc(Cl)cc3Cl)c2)SC1=S	0.1	3.2	59.2*	3.3	38.5
COc1ccccc1/C=C(\NC(=O)c1ccc(OC)c(OC)c1)C(=O)Nc1ccc([N+](=O)[O-])cc1	0.5	-1.8	85.5*	-4.8	17.5
CCOc1ccc(-c2csc(/C(C#N)=C\c3ccc(O)c([N+](=O)[O-])c3)n2)cc1	0.7	-4.0	72.1*	-1.2	60.6*
CCN(CC(=O)NCc1ccc(Cl)cc1)CC(=O)Nc1ccc(C(N)=O)cc1	-0.4	-2.3	-4.2	-0.7	·
O=C(OC(c1ccccc1)c1nccc2ccccc12)c1cc([N+](=O)[O-])cc([N+](=O)[O-])c1 (stereo unspecified)	-0.1	-4.2	50.1*	0.7	43.0
Cn1c(N)cc(=O)[nH]c1=S	-0.1	-2.4	-9.2	-0.2	·
FC(F)(F)c1cccc(N2CCN(C(=S)NC3CCCCC3)CC2)c1	0.6	-1.4	50.9*	0.9	28.0
CN(C)c1nc2c(c(=O)n(C)c(=O)n2C)n1CC(=O)c1cccs1	0.0	0.7	-5.4	1.2	·
O=C(CNc1cc(S(=O)(=O)N2CCCC2)ccc1OCC(F)(F)F)Nc1cccc(C(F)(F)F)c1	-1.2	-4.7	63.5*	-1.7	18.3
Cc1cnccc1CN(C)C(=O)CC1C(=O)NCCN1CC1CCCCC1 (stereo unspecified)	-0.2	2.3	-1.2	-1.8	·
CCc1nc2ccc(C(=O)NCCN3CCCC3)cn2c1N(C)Cc1ccc(OC)cc1	-0.1	-3.3	-3.2	0.2	·
CC(C)(C)OC(=O)NCCCC[C@H](NC(=O)c1nc[nH]c1C(=O)NCC(=O)OCc1ccccc1)C(=O)OC(C)(C)C	0.4	1.2	89.8*	-0.1	96.3*
O=C(Nc1ccccc1C(=O)Nc1nnc(C(F)(F)F)s1)c1ccccc1	0.9	-3.8	53.2*	-0.8	46.4*
SMILES	proKLK7 act	SMARCA2 act	FAS-TE inh	FXN GAA850 act	FAS-TE conf
Nc1nc2c3ccccc3nc(Cc3ccccc3)n2n1	1.0	-1.4	-3.5	3.2	·
O=C1NC(Cc2ccccc2)c2nc3ccccc3c(=O)n2-c2cc3ccccc3cc21 (stereo unspecified)	-1.6	-3.9	69.8*	-7.8	-1.9
CC(C)c1ccc2[nH]c(O)c(N=NC(=O)c3cccc(S(=O)(=O)N4CCCCC4)c3)c2c1	-0.2	-2.4	58.2*	3.4	32.0
CCCNC(=O)c1nnsc1S(=O)(=O)c1ccc(Cl)cc1	0.8	-10.7	52.9*	-14.2	70.2*
O=C(Nc1ccccc1)N1CCc2ccccc2C1	-0.2	7.7	-6.2	4.4	·
CC(C)(C)c1ccc(/C=N/NC(=S)NC2CCCCC2)cc1	-0.8	-4.4	52.7*	2.6	44.6*
Cc1cccc(-n2cnc3c(sc4nc(N5CCOCC5)c5c(c43)CCCC5)c2=O)c1	-0.4	-1.8	65.9*	0.4	5.9
CCn1c(SCC(=O)N/N=C/C=C\c2ccccc2[N+](=O)[O-])nnc1-c1ccccc1	0.1	-5.0	-0.9	-3.9	·
O=C1[C@@H]2[C@@H](CN3CN(c4ccccc4)N=C(c4ccccc4)[C@@]23c2ccccc2)C(=O)N1c1ccccc1	-43.2	-1.2	56.6*	-0.7	14.5
Cc1ccc2c(c1)[C@H]1[C@H](CO2)[C@H](c2ccccc2)[C@]2(C)C(=O)Nc3cc(Cl)ccc3C(=O)N12	·	·	93.0*	-10.6	29.9
CC(C)(C)C1CCN2CCC[C@](c3ccccc3)(C1)[C@@]21CO1 (stereo partly specified)	-0.1	-5.7	7.6	·	·
Cc1c(Cl)ccc2c1NC(=O)[C@]21N[C@@H](Cc2ccccc2)[C@H]2C(=O)N(c3ccc(F)cc3)C(=O)[C@H]21	0.0	-5.1	76.3*	-2.1	19.8
O=C(Nc1ccccc1)C1=C(c2ccccc2)S(=O)(=O)CCS1(=O)=O	-0.4	-10.0	80.0*	-14.0	36.5
O=C(CSc1nc2ccccc2c(=O)n1-c1ccc(Cl)cc1)N/N=C/C=C/c1ccccc1[N+](=O)[O-]	-0.4	-3.6	79.8*	-0.8	16.6
CC1(C)CC2CC(C)(CN2S(=O)(=O)c2ccc(C(=O)Nc3cc(S(=O)(=O)N4CCOCC4)ccc3Cl)cc2)C1 (stereo unspecified)	0.3	-4.1	76.4*	-3.5	22.9
CC(C)(C)OC(=O)C[C@H]1C/C=C\C[C@@H](CC(=O)N(CCO)Cc2ccccc2)C(=O)N[C@H](C(C)(C)C)COC1=O	0.8	-0.2	-13.0	-0.8	·
CN(CCO)c1cc(NCCCN2CCC(Cc3ccccc3)CC2)c2nonc2c1[N+](=O)[O-]	0.1	-0.1	67.8*	0.9	42.5*
O=C(Nn1c(C2CCCCC2)nc2ccccc2c1=O)c1ccc(Cl)c([N+](=O)[O-])c1	-0.3	-1.3	57.3*	-1.2	60.2*

High-throughput results: PubChem, several laboratories
